Assay results reported in PubChem BioAssay AID1159580 (chemical genetic matrix, 2015).
The whole screen tested about 5,500 compounds, of which about 2,000 (36%) were called active. Not shown: some 18% with an inconclusive outcome. Rule as the data show it: active = normalized growth mostly below about 0.91 (no sharp cut-off); inconclusive = no clear call, values can overlap the other calls; inactive = mostly above about 0.92. The list shows a part of the results.

Assay: chemical genetic growth profiling, strain panel (AID 1159580);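 also: tested at 20 µM; growth read once vehicle control cultures reached saturation at 30 °C; 1 = growth at the plate median or of vehicle wells; lower values mean less growth of the strain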
Details: S. cerevisiae deletion strains, growth OD

Measured: normalized growth

COc1cc(OC)c2c(=O)c(-c3ccc4c(c3)OCO4)coc2c1
inactive: locus YAL021C, strain ccr4, hits give low values 1.01 | locus YAL026C, strain drs2, hits give low values 0.982 | locus YAL030W, strain snc1, hits give low values 0.977 | locus YBL061C, strain skt5, hits give low values 0.979 | locus YBR009C, strain hhf1, hits give low values 0.984 | locus YBR023C, strain chs3, hits give low values 0.989 | locus YBR171W, strain sec66, hits give low values 0.969 | locus YBR231C, strain swc5, hits give low values 1 | locus YBR279W, strain paf1, hits give low values 0.992 | locus YCL011C, strain gbp2, hits give low values 0.981 | locus YCL016C, strain dcc1, hits give low values 0.986 | locus YCL061C, strain MRC1, hits give low values 0.996 | locus YCL069W, strain vba3, hits give low values 0.983 | locus YCR088W, strain abp1, hits give low values 0.979 | locus YDL005C, strain med2, hits give low values 0.997 | locus YDL040C, strain nat1, hits give low values 0.981 | locus YDR001C, strain nth1, hits give low values 0.98 | locus YDR069C, strain doa4, hits give low values 0.998 | locus YDR137W, strain rgp1, hits give low values 1.01 | locus YDR159W, strain sac3, hits give low values 1.01 | locus YDR195W, strain ref2 0.988 | locus YDR297W, strain sur2, hits give low values 0.989 | locus YDR334W, strain swr1, hits give low values 0.991 | locus YDR335W, strain msn5, hits give low values 1 | locus YDR392W, strain spt3, hits give low values 0.802 | locus YEL003W, strain gim4, hits give low values 0.992 | locus YEL037C, strain rad23, hits give low values 0.993 | locus YEL061C, strain CIN8 (second series), hits give low values 0.986 | locus YER015W, strain faa2, hits give low values 1 | locus YER016W, strain bim1, hits give low values 0.987 | locus YER111C, strain swi4, hits give low values 1.01 | locus YER155C, strain BEM2 (second series), hits give low values 0.942 | locus YFR010W, strain ubp6, hits give low values 1 | locus YGL167C, strain pmr1, hits give low values 0.984 | locus YGL173C, strain kem1, hits give low values 0.985 | locus YGL227W, strain vid30, hits give low values 0.978 | locus YGL240W, strain doc1, hits give low values 1.02 | locus YGL253W, strain hxk2, hits give low values 0.977 | locus YHR013C, strain ard1, hits give low values 0.971 | locus YHR027C, strain rpn1, hits give low values 1 | locus YHR030C, strain SLT2, hits give low values 1.05 | locus YHR079C, strain IRE1, hits give low values 1.05 | locus YHR142W, strain chs7, hits give low values 0.931 | locus YJL092W, strain hpr5, hits give low values 0.978 | locus YJL095W, strain BCK1 (second series), hits give low values 0.984 | locus YJL095W, strain BCK1, hits give low values 1.03 | locus YJL115W, strain asf1, hits give low values 0.992 | locus YJL129C, strain trk1, hits give low values 0.918 | locus YJL154C, strain vps35, hits give low values 0.991 | locus YJL164C, strain tpk1, hits give low values 0.98 | locus YJL166W, strain qcr8, hits give low values 0.99 | locus YJL187C, strain SWE1, hits give low values 0.996 | locus YJR066W, strain TOR1, hits give low values 0.99 | locus YKL160W, strain elf1, hits give low values 0.991 | locus YKR026C, strain gcn3, hits give low values 0.98 | locus YKR091W, strain srl3, hits give low values 0.986 | locus YLL001W, strain dnm1, hits give low values 0.977 | locus YLL026W, hits give low values 0.985 | locus YLL041C, strain sdh2, hits give low values 0.99 | locus YLR027C, strain aat2, hits give low values 0.979 | locus YLR113W, strain HOG1, hits give low values 1.08 | locus YLR221C, strain rsa3, hits give low values 0.961 | locus YLR258W, strain gsy2, hits give low values 0.976 | locus YLR262C, strain YPT6 (second series), hits give low values 1.04 | locus YLR320W, strain mms22, hits give low values 0.964 | locus YLR342W, strain FKS1, hits give low values 0.983 | locus YLR357W, strain rsc2, hits give low values 0.987 | locus YLR370C, strain arc18, hits give low values 0.99 | locus YLR384C, strain iki3, hits give low values 0.99 | locus YML120C, strain ndi1, hits give low values 0.967 | locus YMR058W, strain fet3, hits give low values 0.983 | locus YMR125W, strain sto1, hits give low values 0.989 | locus YMR129W, hits give low values 0.981 | locus YMR205C, strain PFK2, hits give low values 0.962 | locus YMR231W, strain pep5, hits give low values 0.987 | locus YNL071W, strain lat1, hits give low values 0.954 | locus YNL183C, strain NPR1, hits give low values 0.984 | locus YNL209W, strain ssb2, hits give low values 0.985 | locus YNL248C, strain rpa49, hits give low values 1.02 | locus YNL322C, strain KRE1 (second series), hits give low values 0.983 | locus YNR049C, strain mso1, hits give low values 0.995 | locus YOR001W, strain rrp6, hits give low values 0.994 | locus YOR070C, strain gyp1, hits give low values 0.999 | locus YOR080W, strain dia2, hits give low values 1 | locus YOR083W, strain WHI5, hits give low values 0.98 | locus YOR106W, strain vam3, hits give low values 0.986 | locus YOR231W, strain MKK1, hits give low values 1.07 | locus YOR265W, strain rbl2, hits give low values 0.99 | locus YOR270C, strain vph1, hits give low values 0.922 | locus YOR290C, strain snf2, hits give low values 0.957 | locus YPL051W, strain arl3, hits give low values 1.01 | locus YPL078C, strain atp4, hits give low values 0.983 | locus YPL106C, strain sse1, hits give low values 0.987 | locus YPL240C, strain hsp82, hits give low values 0.984 | locus YPL256C, strain CLN2, hits give low values 1.05
